Source: PubChem (The Scripps Research Institute Molecular Screening Center)
FBW7 act: activators of human E3 ligase FBW7. Q969H0. AlphaScreen FBW7–phospho-cyclin E peptide binding, activator screen. normalized activity (activation), % at 26.1 µM. hit rate 0.13% among 650,000. AID 1259310; in the data active = normalized activity above about 1.9%;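 also: purified mutant Fbw7 with reduced substrate affinity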
TEAD-YAP inh: TEAD-YAP interaction inhibition. hit rate 1.4% among 640,000. HEK-TIYL cells, TEAD-Gal4/YAP UAS-luciferase luminescence. inhibition, % at 9.12 µM. AID 1259422; in the data active = inhibition above about 32%;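 also: 0% = median of test compound wells and 100% = reference inhibitor wells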
GPR151 activ: activators of human GPR151 | Q8TDV0 | PathHunter beta-arrestin GPR151 cells, luminescence | activation, % at 11.2 µM | hit rate 1% among 650,000 | AID 1508602; in the data active = activation above about 4.9%;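 also: 0% = median of compound wells and 100% = cells with positive control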
Target sequence (Q8TDV0 whole entry, looked up): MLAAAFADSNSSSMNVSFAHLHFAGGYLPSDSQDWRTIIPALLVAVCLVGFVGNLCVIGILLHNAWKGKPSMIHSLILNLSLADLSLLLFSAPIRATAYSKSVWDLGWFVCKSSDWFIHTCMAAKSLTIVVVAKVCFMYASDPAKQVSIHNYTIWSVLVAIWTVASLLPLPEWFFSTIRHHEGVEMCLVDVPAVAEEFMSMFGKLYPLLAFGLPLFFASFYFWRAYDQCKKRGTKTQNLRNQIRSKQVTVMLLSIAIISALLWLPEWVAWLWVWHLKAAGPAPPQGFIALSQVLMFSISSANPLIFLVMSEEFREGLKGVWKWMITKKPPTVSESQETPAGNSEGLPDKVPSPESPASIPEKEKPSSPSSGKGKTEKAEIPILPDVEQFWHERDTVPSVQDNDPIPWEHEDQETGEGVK
MITF inh: blocks human microphthalmia-associated transcription factor; O75030; AlphaScreen MITF homodimerization, bead proximity signal; inhibition, % at 2.6 µM; hit rate 0.91% among 650,000; in the data active = inhibition above about 50%;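 also: 0% = vehicle wells with protein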
Numbers without * were called inactive. Rows were chosen to be rich in hits. Some 3.4% of all compounds tested hit in one or more screens of this group.

What do the screens show for `CCOC(=O)c1ccc(NC(=O)c2cccc(S(=O)(=O)N(CC)CC)c2)cc1`?
FBW7 act: 0; TEAD-YAP inh: 43*; GPR151 activ: 1; MITF inh: 5

Results for COc1ccccc1C1CC(=O)Nc2cc3c(cc21)OCO3 (stereo not given) ?
FBW7 act: 0; TEAD-YAP inh: 53*; GPR151 activ: -1; MITF inh: 11

How did c1cn(-c2ccc(Nc3nc(Nc4ccc(N5CCOCC5)cc4)c4[nH]cnc4n3)cc2)cn1 do in these assays?
FBW7 act: 0; TEAD-YAP inh: 51*; GPR151 activ: 1; MITF inh: 5

How did CCc1ccc(NC(=O)CSc2nc3ccccc3c(=O)n2CC2CCCO2)cc1 (stereo not given) do in these assays?
FBW7 act: 0; TEAD-YAP inh: 8; GPR151 activ: -1; MITF inh: 11

How did Cc1cnc(Nc2cccc(N(C)C)c2)nc1Nc1ccc(N2CCOCC2)cc1 do in these assays?
FBW7 act: 0; TEAD-YAP inh: 66*; GPR151 activ: 2; MITF inh: 19

Results for Oc1c(I)cc(I)c2cccnc12 ?
FBW7 act: 0; TEAD-YAP inh: 52*; GPR151 activ: 0; MITF inh: 14

How did Cc1sc2nc(SCC(=O)Nc3ccccc3N3CCOCC3)nc(N)c2c1C do in these assays?
FBW7 act: 0; TEAD-YAP inh: 43*; GPR151 activ: -1; MITF inh: 1

What do the screens show for `CCN(CC)c1ccc2c(c1)OC(N)=C(C#N)C2c1cccnc1` (stereo not given)?
FBW7 act: 0; TEAD-YAP inh: 54*; GPR151 activ: 0; MITF inh: -5

How did Cc1ccc(-c2cn3ccccc3n2)cc1C do in these assays?
FBW7 act: 0; TEAD-YAP inh: 59*; GPR151 activ: -8; MITF inh: 6

What do the screens show for `CCN(Cc1ccccc1)S(=O)(=O)c1cc(C(=O)Nc2ccc(C)c(F)c2)ccc1F`?
FBW7 act: 0; TEAD-YAP inh: 57*; GPR151 activ: 2; MITF inh: -6

What do the screens show for `CN(C)c1ccc(-c2ccc(OC3CCN(S(C)(=O)=O)CC3)cc2)cn1`?
FBW7 act: 0; TEAD-YAP inh: 11; GPR151 activ: 1; MITF inh: 5

What do the screens show for `Cc1ccc(Cc2cnc(NC(=O)CCCOc3ccc(Cl)cc3)s2)cc1`?
FBW7 act: 0; TEAD-YAP inh: 7; GPR151 activ: 0; MITF inh: 11

Results for Nc1cccc(N2C(=O)c3cccc(N)c3C2=O)c1 ?
FBW7 act: 0; TEAD-YAP inh: 6; GPR151 activ: 0; MITF inh: -2

Results for Cc1cccc(OS(=O)(=O)c2cn(C)c(=O)n(C)c2=O)c1 ?
FBW7 act: 3.6*; TEAD-YAP inh: -1; GPR151 activ: -1; MITF inh: 3

What do the screens show for `Cc1cc(NC(=O)CN2CCN(CCO)CC2)no1`?
FBW7 act: 0; TEAD-YAP inh: 0; GPR151 activ: 0; MITF inh: 7

How did CCCC1CCC(C2=N/C(=C\c3cc(OC)ccc3OC)C(=O)O2)CC1 (stereo not given) do in these assays?
FBW7 act: 0; TEAD-YAP inh: 0; GPR151 activ: 0; MITF inh: 8

What do the screens show for `Cc1nc2sc(C(=O)Nc3nc4ccccc4s3)c(N)c2c(C)c1C`?
FBW7 act: 0; TEAD-YAP inh: 96*; GPR151 activ: 2; MITF inh: 8

Results for COCCN1CCCc2ccc(NS(=O)(=O)c3ccc(C)c(C)c3)cc21 ?
FBW7 act: 0; TEAD-YAP inh: 7; GPR151 activ: -1; MITF inh: -6

What do the screens show for `CS(=O)(=O)N1CCN=C1SCc1cccc2ccccc12`?
FBW7 act: 0; TEAD-YAP inh: -6; GPR151 activ: -1; MITF inh: 10

How did CC(C)Nc1cc(N2CCN(C)CC2)c2noc3c2c1C(=O)c1ccccc1-3 do in these assays?
FBW7 act: -1; TEAD-YAP inh: 7; GPR151 activ: 0; MITF inh: 52*

What do the screens show for `O=C(OCc1csc(Nc2ccccc2)n1)C1CC2C=CC1C2` (stereo not given)?
FBW7 act: 0; TEAD-YAP inh: 38*; GPR151 activ: -4; MITF inh: -6

How did CCS(=O)(=O)Nc1ccc(-c2cn3c(C)csc3n2)cc1 do in these assays?
FBW7 act: 0; TEAD-YAP inh: 33*; GPR151 activ: 2; MITF inh: 0

How did O=c1nc(SCc2ccc(Cl)cc2)nc2ccccn12 do in these assays?
FBW7 act: 0; TEAD-YAP inh: 3; GPR151 activ: -1; MITF inh: 1

What do the screens show for `CCOc1ccc2c(c1)CC(c1nc3ccc(-c4ccncc4)cc3[nH]1)CO2` (stereo not given)?
FBW7 act: 0; TEAD-YAP inh: -9; GPR151 activ: 0; MITF inh: 20

Results for O=C(CCSCCc1ccccn1)Nc1cccc([N+](=O)[O-])c1 ?
FBW7 act: 0; TEAD-YAP inh: -2; GPR151 activ: 0; MITF inh: 4
